Source: PubChem BioAssay AID372 (MTDP, 2006)
Hit rate of the full screen: of about 100,000 compounds, about 770 (0.77%) were called active. The list comes from a sample in which actives are over-represented; it also holds similar structures and randomly drawn compounds. A number with no mark means an inactive call. Rule as the data show it: active = inhibition above about 50%; inactive = the rest.

Target: Gag-Pol polyprotein (Human immunodeficiency virus type 1 group M subtype B (isolate HXB2)) (UniProt P04585)
Experiment: RNase H inhibition, HIV 1 Gag Pol polyprotein, FRET biochemical assay, screening (AID 372)
Conditions: HIV-1 RT RNase H, FRET RNA/DNA substrate fluorescence; at 10 µM; stronger effect = higher value

SMILES	inhibition
CC(NC(=O)/C(C#N)=C/c1ccc(N(C)C)c(Br)c1)c1ccccc1 (stereo not drawn)	15%
COc1ccc2c(c1)c(/C=C/c1nc3ccccc3c(=O)n1-c1ccccc1[N+](=O)[O-])c(C)n2C	1%
CCc1ccc(OCCCCCCN2CCOCC2)cc1	8%
CC1=NN(c2ccc(S(N)(=O)=O)cc2)C(=O)/C1=C\c1ccc(-c2cc([N+](=O)[O-])ccc2C)o1	42%
CCOc1ccc(N2C(=O)NC(=O)/C(=C\c3ccc(Sc4ccccc4)o3)C2=O)cc1	15%
O=[N+]([O-])c1ccc(-c2ccco2)c(Cl)c1	14%
Cc1ccc(C)c(NCn2nnc3ccccc32)c1	10%
O=C(Nc1ccc2nn(-c3ccc(Cl)cc3)nc2c1)c1ccc([N+](=O)[O-])cc1	31%
COc1cc2ccccc2cc1C(=O)Nc1ccc2c(c1)C(=O)c1ccccc1C2=O	38%
CN1C(=O)CS/C1=N/S(=O)(=O)c1ccc([N+](=O)[O-])cc1	10%
O=C1/C(=C\c2ccc(O)c(O)c2)SC(=S)N1c1ccc(F)cc1	74% (active)
COc1cc(NC(=O)c2cc(Cl)ccc2OC)ccc1NC(=O)c1cc2ccccc2o1	55% (active)
COc1ccc([N+](=O)[O-])cc1-c1ccc(/C=N/n2cnnc2)o1	57% (active)
COc1ccccc1S(=O)(=O)CC(SC#N)c1ccccc1 (stereo not drawn)	4%
CCOC(=O)C1=C(C)N=c2s/c(=C\c3ccc(-c4ccc(OC)cc4[N+](=O)[O-])o3)c(=O)n2C1c1ccc(SC)cc1 (stereo not drawn)	52% (active)
COc1ccc2oc(=O)c(C(=O)Nc3ccccc3)cc2c1	6%
Cc1nnc(N/N=C/c2ccc(C(=O)O)cc2)[nH]c1=O	10%
OCCNc1nc(-c2ccccc2Cl)nc2ccccc12	0%
Cc1ccc(C(=O)NC(=S)Nc2cc(Cl)cc(Cl)c2)cc1C	50% (active)
CCOC(=O)C1=C(C)N=c2s/c(=C\c3ccc(Br)o3)c(=O)n2C1c1ccc(OC)cc1OC (stereo not drawn)	23%
COC(=O)c1ccccc1NS(=O)(=O)c1ccc(Cl)cc1	12%
CN(c1ccc(C(=O)N2CCN(c3ccccc3)CC2)cc1)S(=O)(=O)c1ccccc1	6%
CCOC(=O)c1c(NC(=S)Nc2ccccc2)sc2c1CCCCC2	28%
O=C(Nc1cccc(C(F)(F)F)c1)c1ccc(I)cc1	1%
O=C(O)c1ccccc1C(=O)Nc1ncc(S(=O)(=O)c2ccc([N+](=O)[O-])cc2)s1	10%

SMILES	inhibition
Clc1ccc(COc2ccc(/C=N/n3cnnc3)cc2)c(Cl)c1	3%
Cc1ccc(C(=O)Nc2ccc3oc(-c4c(F)c(F)c(F)c(F)c4F)nc3c2)cc1	52% (active)
O=C1/C(=C/c2cccs2)SC(=S)N1CCCC(=O)N(Cc1ccccc1)c1ccccc1	50% (active)
COc1ccc(CCNC(=O)COc2ccc(Cl)cc2Br)cc1OC	54% (active)
Cc1nnc(C)n1/N=C/c1ccc(Cl)cc1	2%
COC(=O)C1=C(C)N(Cc2ccccc2)C(=O)/C1=C\c1ccccc1Cl	51% (active)
Cc1ccc(C(=O)Nc2ccc(-c3nc4cc(Cl)cc(Cl)c4o3)cc2)cc1	11%
CC(=O)Nc1cc(C(N)=O)c(Cl)cc1Cl	1%
Cc1ccnc(NC(=O)c2ccc(OCC(C)C)cc2)c1	0%
COc1ccc(C(=O)NC(=S)Nc2ccc3nn(-c4ccc(F)cc4)nc3c2)cc1[N+](=O)[O-]	38%
O=C(/C=C/c1ccc(Cl)cc1)NC(=S)Nc1ccc(NC(=O)c2cccs2)cc1	24%
COc1ccc(C(=O)Nc2ccc3nn(-c4ccccc4)nc3c2)cc1[N+](=O)[O-]	18%
O=C(CC1SC(=Nc2ccccc2)N(c2ccccc2)C1=O)Nc1ccccc1 (stereo not drawn)	58% (active)
Cc1ccc(N2C(=O)CC(Cc3ccc(Cl)cc3)C2=O)cc1C (stereo not drawn)	5%
CCN1C(=O)/C(=C\c2ccc(O)c(O)c2)SC1=S	81% (active)
O=C(NC(=S)Nc1cc(-c2nc3ccccc3o2)ccc1Cl)c1ccccc1Br	9%
CC(C)OC(=O)COc1ccc2c(c1)oc(=O)c1ccccc12	0%
COC(=O)C1=C(C(=O)OC)SC2(S1)C(C(=O)OC)=C(C(=O)OC)SC1=C2c2cccc(C)c2NC1(C)C	18%
O=c1[nH]c(-c2ccc(Br)cc2)nc2ccccc12	13%
O=C(COc1ccc(Br)cc1)Nc1ccc(F)cc1F	0%
Cc1cc(C(=O)Nc2ccc(S(=O)(=O)Nc3nccs3)cc2)ccc1[N+](=O)[O-]	6%
COc1cccc(/C=N/NC(=O)c2ccccc2O)c1	11%
O=C(/C=C/c1ccccc1F)c1c(-c2ccccc2)c2cc(Cl)ccc2[nH]c1=O	48%
COc1cc(/C=N/Nc2nc(N3CCOCC3)nc(N3CCOCC3)n2)cc(OC)c1	5%
CCOC(=O)c1c(NC(=O)COc2ccc(Cl)cc2C)sc(C(N)=O)c1C	12%

SMILES	inhibition
CC(C)(C)c1ccc(CNc2cc(N3CCOCC3)ccc2[N+](=O)[O-])cc1	0%
COc1ccc(OCCOC(=O)Nc2ccc(Cl)c(Cl)c2)cc1	34%
COC(=O)c1c(NC(=S)Nc2ccccc2)sc2c1CCCC2	59% (active)
Cc1ccc2[nH]c(=O)c(C(=O)/C=C\c3ccccc3)c(-c3ccccc3)c2c1	45%
CCOc1ccc(/C=N/n2c(-c3ccc(OC)cc3)n[nH]c2=S)cc1OC	12%
CCOC(=O)c1c(N)n(CCOC)c2nc3ccccc3nc12	0%
O=C(NC(=S)Nc1cc(-c2nc3ccccc3s2)ccc1Cl)c1ccccc1	37%
COc1cc(C=O)ccc1OCCOc1cccc(C)c1C	12%
CC1=C(C#N)C(c2cccc(F)c2)C2=C(CC(c3ccccc3)CC2=O)N1 (stereo not drawn)	11%
COc1cc(/C=C/c2nc3ccccc3c(=O)n2-c2cccc([N+](=O)[O-])c2)ccc1O	61% (active)
CCOc1ccc(/C=C2\C(=O)NC(=O)N(c3cc(C(F)(F)F)ccc3Cl)C2=O)cc1OC	11%
COc1cccc(C(=O)Nc2ccc(-c3cc4ccccc4oc3=O)cc2)c1	45%
Cc1ccc(S(=O)(=O)/N=C/c2ccc(F)cc2)cc1	0%
COC(=O)c1c(N)sc2c1CCc1ccccc1-2	9%
Cc1ccc(C(=O)Nc2ccccc2)cc1[N+](=O)[O-]	7%
COc1ccccc1CNS(=O)(=O)c1ccc(Cl)cc1	0%
COc1cc(C(=S)N2CCC(C)CC2)ccc1O	7%
Cc1ccc([N+](=O)[O-])cc1/C=C1/C=C(c2ccccc2)OC1=O	57% (active)
O=C(Nc1nnc(SCc2ccccc2)s1)c1cccc2ccccc12	3%
O=C(CN1CCSCC1)N/N=C/c1ccc(-c2ccccc2)cc1	7%
O=C1C2C3C=CC(CC3)C2C(=O)N1/N=C/c1ccccc1O (stereo not drawn)	0%
Cc1ccccc1COc1ccc(C=C2C(=O)NC(=S)NC2=O)cc1	60% (active)
CC(Oc1ccc(Br)cc1)C(=O)N/N=C/c1ccc(N(C)C)cc1 (stereo not drawn)	8%
O=C(COc1ccc(Br)cc1Cl)Nc1ccccc1Cl	31%
CC1=NN(c2nc(-c3ccc(Br)cc3)cs2)C(=O)/C1=C\c1ccc2c(c1)OCO2	40%

SMILES	inhibition
Cc1ccc(-c2nc3cc(Cl)cc(Cl)c3o2)cc1NC(=O)Cc1ccc(Cl)cc1	38%
CSCCNS(=O)(=O)c1ccc(C)c([N+](=O)[O-])c1	0%
O=C1c2ccccc2C(=O)N1c1ccc(-c2nc3ccccc3[nH]2)cc1	0%
COc1cc(C=C2C(=O)NC(=O)NC2=O)ccc1OCc1c(C)ccc2ccccc12	31%
CCN(CC)CCCCCOc1cc(C)cc(C)c1	17%
CC(=O)ON=C1CC(C)(C)NC(C)(C)C1	4%
Oc1ccc(/C=N/n2c(-c3ccccc3)n[nH]c2=S)cc1O	55% (active)
Clc1ccc(Oc2sc(Nc3cccc(Cl)c3)nc2-c2ccccc2)cc1	21%
O=C(COc1ccc(Cl)cc1Cl)Nc1ccc(-c2nc3ccccc3s2)c(O)c1	27%
COc1ccc(S(=O)(=O)N(CCc2ccccc2)CC(=O)NCC2CCCO2)cc1 (stereo not drawn)	2%
COc1cc2ccccc2cc1C(=O)Nc1cc([N+](=O)[O-])ccc1F	46%
COc1ccc(OCCOCCOc2c(OC)cccc2OC)cc1	11%
COc1ccc(NC(=O)/C=C/c2ccc(C)o2)cc1	21%
Cc1ccc2nc(-c3cccc(NC(=O)c4ccc(C)c([N+](=O)[O-])c4)c3)oc2c1	6%
CCOC(=O)/C(C#N)=C1/C=C(c2ccccc2)N=C(c2ccccc2)N1	16%
O=C(Nc1ccc(Cl)c(-c2nc3ccccc3[nH]2)c1)c1cc2ccccc2o1	11%
CCOc1ccccc1OCCOc1ccc(C)cc1C(C)(C)C	17%
COc1nc(S(=O)(=O)c2ccc(C)cc2)c(Cl)s1	0%
Cc1cc(C)cc(NCc2ccc3c(c2)OCO3)c1	9%
O=C1NC(=S)S/C1=C\c1ccc(OS(=O)(=O)c2cccc([N+](=O)[O-])c2)cc1	31%
Cc1ccc(/C=C2\SC(=S)N(CCC(=O)Nc3ccc([N+](=O)[O-])cc3O)C2=O)cc1	52% (active)
Cc1ccc(N[C@H]2OC[C@H](O)[C@H](O)[C@H]2O)cc1[N+](=O)[O-]	6%
COc1ccc(/C=C/C(=O)Oc2ccc3c(c2)C(C)=CC(C)(C)N3)cc1	16%
